Outcome and AC50 data for eleven compounds are collected here from PubChem BioAssay (EPA / NIEHS).

The target of assay [1] is Oxysterols receptor LXR-alpha (Homo sapiens) (UniProt Q13133). Put plainly: ATG_LXRa_TRANS: Attagene TRANS-FACTORIAL HepG2 Assay for human Liver X Receptor alpha (LXRa) (AID 2282980; active = hit-call score of the fitted dose curve at least 0.9, where 1 is the maximum). As to conditions: HepG2 Attagene TRANS reporter, LXRa transactivation. In a few lines: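 HepG2 cells transiently transfected with GAL4-UAS reporter units for chimeric NR-Gal4 proteins, exposed to chemicals for 24 h. Reporter mRNA quantified by RT-PCR and capillary electrophoresis; gain of signal fitted relative to DMSO.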
Chain of Oxysterols receptor LXR-alpha (Homo sapiens) (Q13133 whole entry, looked up, the tested form may be a part): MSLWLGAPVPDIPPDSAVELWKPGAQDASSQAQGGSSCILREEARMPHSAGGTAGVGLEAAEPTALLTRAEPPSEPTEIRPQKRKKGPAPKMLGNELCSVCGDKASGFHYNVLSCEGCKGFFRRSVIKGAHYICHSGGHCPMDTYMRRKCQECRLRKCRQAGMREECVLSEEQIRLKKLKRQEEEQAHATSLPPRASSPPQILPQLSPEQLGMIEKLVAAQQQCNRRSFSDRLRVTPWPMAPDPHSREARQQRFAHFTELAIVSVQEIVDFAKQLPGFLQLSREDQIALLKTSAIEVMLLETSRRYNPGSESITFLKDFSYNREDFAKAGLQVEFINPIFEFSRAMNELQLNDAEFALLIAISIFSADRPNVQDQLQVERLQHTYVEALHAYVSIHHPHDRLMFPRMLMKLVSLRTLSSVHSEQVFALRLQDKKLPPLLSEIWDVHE

Assay [2] concerns the target Oxysterols receptor LXR-beta (Homo sapiens) (UniProt P55055). Put plainly: ATG_LXRb_TRANS: Attagene TRANS-FACTORIAL HepG2 Assay for human Liver X Receptor beta (LXRb) (AID 2282981; active = hit-call score of the fitted dose curve at least 0.9, where 1 is the maximum). Particulars: HepG2 Attagene TRANS GAL4-LXRb reporter, mRNA. In a few lines: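 Readout: fluorescent reporter mRNA fragments resolved by capillary electrophoresis after RT-PCR. System: transiently transfected human HepG2, exogenous LXRb-Gal4 chimera driving GAL4-UAS reporter, 24 h dosing. Activity fitted upward against DMSO baseline.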

A short description of assay [3]: ATG_M_06_TRANS: Attagene TRANS-FACTORIAL HepG2 Assay for M06 Transcription Factor (Internal Marker) (AID 2282983; active = hit-call score of the fitted dose curve at least 0.9, where 1 is the maximum;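 note: reporter transcript level by RT-PCR then capillary electrophoresis fluorescence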). Particulars: HepG2 Attagene TRANS M06 internal marker reporter. An outline of the steps: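 mRNA levels of a reporter transcript, quantified as FAM fluorescence on capillary electrophoresis, served as readout. HepG2 cells expressing exogenous GAL4-chimera reporter constructs were exposed for 24 h. Gain of signal over DMSO was evaluated.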

A short description of assay [4]: ATG_M_32_TRANS: Attagene TRANS-FACTORIAL HepG2 Assay for M32 Transcription Factor (Internal Marker) (AID 2282984; active = hit-call score of the fitted dose curve at least 0.9, where 1 is the maximum;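 note: transcript level of a background control reporter unit measured by RT-PCR and capillary electrophoresis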). Particulars: HepG2 Attagene TRANS M32 internal marker reporter. An outline of the steps: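 Read-out: fluorescent reporter cDNA fragments resolved by capillary electrophoresis after RT-PCR of total RNA. Transfected HepG2 cells were exposed to chemical for 24 h. Activity scored in the positive direction relative to DMSO.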

Assay [5] addresses Nuclear receptor subfamily 4 group A member 2 (Homo sapiens) (UniProt P43354). Description: ATG_NURR1_TRANS: Attagene TRANS-FACTORIAL HepG2 Assay for human Nuclear Receptor Related Protein 1 (NURR1) (AID 2282985; active = hit-call score of the fitted dose curve at least 0.9, where 1 is the maximum). As to conditions: HepG2 Attagene TRANS reporter, mRNA readout. An outline of the steps: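 Read-out: reporter mRNA induction by RT-PCR plus capillary electrophoresis with fluorescence detection, after 24 h dosing of transfected HepG2 cells. Exogenous NR-Gal4 chimera activity drives GAL4-UAS reporter; activity fitted upward versus DMSO.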

Assay [6] addresses Transcriptional activator Myb (Homo sapiens) (UniProt P10242). Description: ATG_Myb_CIS: Attagene CIS-FACTORIAL HepG2 Assay for human Myeloblastosis (Myb) Proto-Oncogene Transcription Factor (AID 2282986). As to conditions: HepG2 Attagene CIS-FACTORIAL Myb reporter transcription; actives raise or lower the signal. An outline of the steps:
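In this HepG2 transient-transfection format, cis-regulated reporter mRNA is quantified 24 h post-dosing by RT-PCR with capillary electrophoresis, fitted bidirectionally to DMSO baseline.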

Assay [7] deals with Nuclear respiratory factor 1 (Homo sapiens) (UniProt Q16656). Description: ATG_NRF1_CIS: Attagene CIS-FACTORIAL HepG2 Assay for human Nuclear Respiratory Factor 1 (NRF1) Orphan Gene (AID 2282987). As to conditions: HepG2 NRF1 cis-element reporter, Attagene multiplex; actives raise or lower the signal. An outline of the steps:
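Using DMSO as baseline, gain- or loss-of-signal was fitted for reporter mRNA levels in HepG2 cells transiently transfected with cis-regulated reporter units. Samples were taken 24 h after dosing and read by RT-PCR with capillary electrophoresis.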

Assay [8] is described as follows: ATG_NFI_CIS: Attagene CIS-FACTORIAL HepG2 Assay for human Nuclear Factor I (NFI) (AID 2282989). Particulars: HepG2 cis-regulatory reporter, NFI response element transcription; actives raise or lower the signal. In a few lines: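 Transient MRTU transfection of HepG2 → 24 h chemical dosing → total RNA, oligo(dT) RT → PCR, 6-FAM primer extension, HpaI cut → capillary electrophoresis. Endpoint fitted bidirectionally relative to DMSO.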

For assay [9], the target named is Myc proto-oncogene protein (Homo sapiens) (UniProt P01106). Put plainly: ATG_Myc_CIS: Attagene CIS-FACTORIAL HepG2 Assay for human Myelocytomatosis (Myc) Proto-Oncogene Transcription Factor (AID 2282990). As to conditions: HepG2, Attagene cis-reporter transcription factor activity; actives raise or lower the signal. In a few lines:
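Transiently transfected HepG2 cells bearing cis-promoter reporter units for endogenous transcription factors; 24 h exposure. Reporter mRNA measured by RT-PCR, 6-FAM primer extension, HpaI cut and capillary electrophoresis; bidirectional fit relative to DMSO.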

The nature of assay [10]: ATG_NRF2_ARE_CIS: Attagene CIS-FACTORIAL HepG2 Assay for human Nuclear Factor Erythroid 2 Related Factor 2 (NFR2) response to Antioxidant Response Elements (ARE) (AID 2282992).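 For AC50: reporter mRNA level measured by RT-PCR and capillary electrophoresis fluorescence.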 Particulars: HepG2 Attagene ARE/NRF2 reporter, transcription factor activity; actives raise or lower the signal. An outline of the steps:
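Fluorescence intensity of reporter-specific cDNA fragments, separated by capillary electrophoresis, reflects mRNA induction in transfected HepG2 cells at 24 h. Activity is fitted bidirectionally, DMSO serving as baseline.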

Assay [11] in a line: ATG_Oct_MLP_CIS: Attagene CIS-FACTORIAL HepG2 Assay for human Octamer-Binding Transcription Factor (Oct) (AID 2282993). As to conditions: HepG2 Attagene cis-factorial Oct reporter, mRNA; actives raise or lower the signal. In a few lines: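 Transient MRTU transfection of HepG2 → 24 h compound treatment → RNA isolation, reverse transcription, PCR → 6-FAM primer extension, HpaI digest → capillary electrophoresis. Activity fitted both directions against DMSO.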

Assay [12] deals with Cellular tumor antigen p53 (Homo sapiens) (UniProt P04637). Description: ATG_p53_CIS: Attagene CIS-FACTORIAL HepG2 Assay for human p53 Transcription Factor (AID 2282994). As to conditions: HepG2 p53 cis-element reporter, Attagene mRNA; actives raise or lower the signal. An outline of the steps:
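Transiently transfected HepG2 (multiple cis reporter transcription units); exposure 24 h; reporter RNA via RT-PCR, 6-FAM extension, 2 h HpaI digest at 37 C, CE detection; DMSO baseline.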

In assay [13] the target is Hepatocyte nuclear factor 4-alpha (Homo sapiens) (UniProt P41235). Description: ATG_HNF4a_TRANS: Attagene TRANS-FACTORIAL HepG2 Assay for human Hepatocyte Nuclear Factor 4 alpha (HNF4a) (AID 2282982; active = hit-call score of the fitted dose curve at least 0.9, where 1 is the maximum). As to conditions: HepG2 HNF4a transactivation reporter, mRNA readout. An outline of the steps:
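Transient MRTU transfection of HepG2, 24 h dosing. Readout: reporter mRNA via RT-PCR + capillary electrophoresis, fluorescence; activity fit upward relative to DMSO control.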

Assay [14] can be described thus: ATG_NF_kB_CIS: Attagene CIS-FACTORIAL HepG2 Assay for human Nuclear Factor Kappa B (NF-kB) (AID 2282991). Particulars: HepG2 Attagene cis-factorial NF-kB reporter mRNA; actives raise or lower the signal. In a few lines: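 Endpoint from a 52-component multiplexed HepG2 reporter panel: cis-regulated transcription units transiently transfected, 24 h dosing, reporter mRNA quantified by RT-PCR and capillary electrophoresis, scored as increase or decrease against DMSO.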

Assay [15] has as its target Bile acid receptor (Homo sapiens) (UniProt Q96RI1). Description: ATG_FXR_TRANS: Attagene TRANS-FACTORIAL HepG2 Assay for Farnesoid X Receptor (FXR) (AID 2282979; active = hit-call score of the fitted dose curve at least 0.9, where 1 is the maximum;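 note: hits raise reporter mRNA above DMSO so AC50 marks FXR activation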). As to conditions: HepG2 Attagene TRANS FXR-GAL4 reporter transcription. In a few lines:
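HepG2 cells were transiently transfected with GAL4-UAS reporters driven by chimeric NR-Gal4 proteins and dosed for 24 h. Reporter mRNA was quantified by RT-PCR, fluorescent labelling, HpaI digestion and capillary electrophoresis, with gain of signal scored versus DMSO.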

Assay [16] is described as follows: BSK_3C_TissueFactor: BioMAP Diversity Plus: 3C Assay for Tissue Factor Biomarker Activity (AID 2282997). As to conditions: BioMAP 3C HUVEC, tissue factor biomarker readout; actives raise or lower the signal. In a few lines: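 Tissue Factor measured by ELISA, 24 h after treatment of primary HUVEC in the BioMAP 3C setting.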
Assay [17] is described as follows: BSK_3C_uPAR: BioMAP Diversity Plus: 3C Assay for Urokinase-type plasminogen activator receptor (uPAR) Biomarker Activity (AID 2282998). As to conditions: BioMAP 3C HUVEC, uPAR biomarker ELISA; actives raise or lower the signal. In a few lines: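 ELISA readout of uPAR on human vascular endothelium (umbilical vein primary cells), taken 24 h after chemical dosing. Increases and decreases are both fitted relative to DMSO vehicle.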
For orientation: ELISA stands for enzyme-linked immunosorbent assay.

Assay [18] can be described thus: BSK_3C_VCAM1: BioMAP Diversity Plus: 3C Assay for Vascular cell adhesion molecule 1 (VCAM1) Biomarker Activity (AID 2282999). As to conditions: BioMAP 3C HUVEC, VCAM1 ELISA, cytokine-stimulated; actives raise or lower the signal. In a few lines: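 HUVEC primary cells, 24 h compound exposure; VCAM-1 by ELISA; gain/loss of signal fitted bidirectionally vs DMSO baseline.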

Assay [19] in a line: BSK_4H_Eotaxin3: BioMAP Diversity Plus: 4H Assay for Eotaxin 3 Biomarker Activity (AID 2283000).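 Note: CCL26 protein level quantified by ELISA in parallel with SRB cytotoxicity check.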 As to conditions: primary human endothelial cells (HUVEC); actives raise or lower the signal. An outline of the steps:
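Eotaxin-3 (CCL26) levels were measured by ELISA in HUVEC primary cultures 24 h post-dosing. Gain or loss of signal was fitted in both directions, with DMSO serving as baseline and negative control.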

Inconclusive results are not listed. The source made the active and inactive calls. Rule for the calls, unless noted: active = hit-call score of the fitted dose curve at least 0.9, where 1 is the maximum; inactive = score below 0.9.

Chain of Cellular tumor antigen p53 (Homo sapiens) (P04637 whole entry, looked up): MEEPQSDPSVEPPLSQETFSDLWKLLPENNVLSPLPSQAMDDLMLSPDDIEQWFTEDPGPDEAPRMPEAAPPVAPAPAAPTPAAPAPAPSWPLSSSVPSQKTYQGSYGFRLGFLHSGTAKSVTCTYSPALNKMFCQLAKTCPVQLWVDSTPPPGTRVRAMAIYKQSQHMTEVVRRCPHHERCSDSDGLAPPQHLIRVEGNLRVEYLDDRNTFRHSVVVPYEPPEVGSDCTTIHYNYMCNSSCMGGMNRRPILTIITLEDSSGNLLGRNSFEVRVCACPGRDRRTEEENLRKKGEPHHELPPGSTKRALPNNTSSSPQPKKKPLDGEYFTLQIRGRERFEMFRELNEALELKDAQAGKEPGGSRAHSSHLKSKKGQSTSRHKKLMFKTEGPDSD
Chain of Transcriptional activator Myb (Homo sapiens) (P10242 whole entry, looked up): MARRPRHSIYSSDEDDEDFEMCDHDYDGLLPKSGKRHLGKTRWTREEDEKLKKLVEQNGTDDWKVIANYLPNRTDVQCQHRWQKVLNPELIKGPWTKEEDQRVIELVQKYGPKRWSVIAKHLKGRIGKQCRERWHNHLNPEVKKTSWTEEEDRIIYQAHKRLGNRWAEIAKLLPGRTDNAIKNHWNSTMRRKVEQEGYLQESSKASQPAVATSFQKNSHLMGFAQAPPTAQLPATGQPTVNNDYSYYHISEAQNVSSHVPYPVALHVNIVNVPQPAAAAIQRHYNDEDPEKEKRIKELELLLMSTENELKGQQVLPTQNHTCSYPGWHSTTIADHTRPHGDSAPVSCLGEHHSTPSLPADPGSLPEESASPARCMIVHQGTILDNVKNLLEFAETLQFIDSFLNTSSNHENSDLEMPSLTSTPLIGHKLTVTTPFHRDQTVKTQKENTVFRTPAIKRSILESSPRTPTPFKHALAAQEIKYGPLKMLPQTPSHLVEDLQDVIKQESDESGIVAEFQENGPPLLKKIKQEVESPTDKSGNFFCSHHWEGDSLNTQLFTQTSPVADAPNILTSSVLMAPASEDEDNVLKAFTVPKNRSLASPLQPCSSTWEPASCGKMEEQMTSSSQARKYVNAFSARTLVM
Chain of Nuclear receptor subfamily 4 group A member 2 (Homo sapiens) (P43354 whole entry, looked up, the tested form may be a part): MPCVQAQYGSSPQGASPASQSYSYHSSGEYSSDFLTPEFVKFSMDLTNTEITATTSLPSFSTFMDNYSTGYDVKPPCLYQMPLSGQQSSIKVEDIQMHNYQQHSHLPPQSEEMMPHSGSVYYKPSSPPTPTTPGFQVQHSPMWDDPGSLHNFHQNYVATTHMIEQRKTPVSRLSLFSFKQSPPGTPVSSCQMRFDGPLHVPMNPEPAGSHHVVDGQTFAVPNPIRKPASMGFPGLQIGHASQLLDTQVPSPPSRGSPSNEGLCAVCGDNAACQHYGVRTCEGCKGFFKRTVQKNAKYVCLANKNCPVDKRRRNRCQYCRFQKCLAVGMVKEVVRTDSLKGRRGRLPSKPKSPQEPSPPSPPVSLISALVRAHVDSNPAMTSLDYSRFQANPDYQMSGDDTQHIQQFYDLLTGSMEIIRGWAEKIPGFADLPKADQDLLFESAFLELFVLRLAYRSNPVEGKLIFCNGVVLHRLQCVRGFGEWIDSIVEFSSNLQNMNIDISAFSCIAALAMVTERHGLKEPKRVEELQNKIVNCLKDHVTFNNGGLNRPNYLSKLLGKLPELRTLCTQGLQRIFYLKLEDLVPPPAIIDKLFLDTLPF
Chain of Hepatocyte nuclear factor 4-alpha (Homo sapiens) (P41235 whole entry, looked up): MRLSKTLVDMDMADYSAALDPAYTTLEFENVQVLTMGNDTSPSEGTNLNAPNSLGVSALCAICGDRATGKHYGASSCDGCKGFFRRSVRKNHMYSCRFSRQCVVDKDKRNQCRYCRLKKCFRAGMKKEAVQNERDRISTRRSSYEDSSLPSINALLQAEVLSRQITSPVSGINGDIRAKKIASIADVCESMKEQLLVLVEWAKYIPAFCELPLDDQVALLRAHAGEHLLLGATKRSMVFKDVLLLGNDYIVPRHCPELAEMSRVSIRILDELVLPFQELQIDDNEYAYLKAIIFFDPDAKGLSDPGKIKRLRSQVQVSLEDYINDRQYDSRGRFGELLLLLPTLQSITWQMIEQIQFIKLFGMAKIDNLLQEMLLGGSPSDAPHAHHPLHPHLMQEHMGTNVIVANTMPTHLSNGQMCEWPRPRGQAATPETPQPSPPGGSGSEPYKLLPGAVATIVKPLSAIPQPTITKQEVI
Chain of Oxysterols receptor LXR-beta (Homo sapiens) (P55055 whole entry, looked up, the tested form may be a part): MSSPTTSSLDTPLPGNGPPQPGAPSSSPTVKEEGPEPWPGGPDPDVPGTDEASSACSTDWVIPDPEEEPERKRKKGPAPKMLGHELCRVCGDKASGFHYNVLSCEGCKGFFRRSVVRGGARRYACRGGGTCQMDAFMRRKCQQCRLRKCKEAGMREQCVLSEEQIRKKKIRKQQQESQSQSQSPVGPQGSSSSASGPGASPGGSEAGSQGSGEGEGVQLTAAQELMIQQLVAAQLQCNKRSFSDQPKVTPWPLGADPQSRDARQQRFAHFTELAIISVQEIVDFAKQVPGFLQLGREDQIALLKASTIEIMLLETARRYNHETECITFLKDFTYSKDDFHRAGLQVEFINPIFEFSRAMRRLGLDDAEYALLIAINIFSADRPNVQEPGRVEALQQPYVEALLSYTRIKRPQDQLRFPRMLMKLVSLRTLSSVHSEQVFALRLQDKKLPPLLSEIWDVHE
Chain of Nuclear respiratory factor 1 (Homo sapiens) (Q16656 whole entry, looked up): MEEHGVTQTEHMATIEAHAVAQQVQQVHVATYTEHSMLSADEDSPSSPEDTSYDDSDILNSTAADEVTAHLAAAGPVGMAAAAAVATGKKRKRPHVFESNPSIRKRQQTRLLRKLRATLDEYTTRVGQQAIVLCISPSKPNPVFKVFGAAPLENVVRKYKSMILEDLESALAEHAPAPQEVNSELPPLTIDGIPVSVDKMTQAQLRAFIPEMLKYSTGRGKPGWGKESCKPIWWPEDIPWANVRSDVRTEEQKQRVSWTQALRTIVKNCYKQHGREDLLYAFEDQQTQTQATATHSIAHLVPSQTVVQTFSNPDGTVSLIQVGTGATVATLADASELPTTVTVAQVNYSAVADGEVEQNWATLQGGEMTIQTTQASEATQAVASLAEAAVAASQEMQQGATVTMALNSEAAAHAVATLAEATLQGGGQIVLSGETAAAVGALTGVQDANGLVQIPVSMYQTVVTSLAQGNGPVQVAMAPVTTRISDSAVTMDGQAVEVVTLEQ
Chain of Myc proto-oncogene protein (Homo sapiens) (P01106 whole entry, looked up): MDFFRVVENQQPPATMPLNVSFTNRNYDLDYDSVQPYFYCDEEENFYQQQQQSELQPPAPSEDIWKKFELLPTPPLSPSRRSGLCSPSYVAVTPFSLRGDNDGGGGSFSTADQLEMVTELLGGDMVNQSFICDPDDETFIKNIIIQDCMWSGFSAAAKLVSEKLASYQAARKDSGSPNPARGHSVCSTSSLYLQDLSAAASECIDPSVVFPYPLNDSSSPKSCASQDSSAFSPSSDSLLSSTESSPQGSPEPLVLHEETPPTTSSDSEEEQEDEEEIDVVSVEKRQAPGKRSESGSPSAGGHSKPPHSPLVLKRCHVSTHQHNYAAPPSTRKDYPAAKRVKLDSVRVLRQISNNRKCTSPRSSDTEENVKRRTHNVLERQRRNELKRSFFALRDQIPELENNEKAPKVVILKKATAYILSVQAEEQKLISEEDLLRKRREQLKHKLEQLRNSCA
Chain of Bile acid receptor (Homo sapiens) (Q96RI1 whole entry, looked up, the tested form may be a part): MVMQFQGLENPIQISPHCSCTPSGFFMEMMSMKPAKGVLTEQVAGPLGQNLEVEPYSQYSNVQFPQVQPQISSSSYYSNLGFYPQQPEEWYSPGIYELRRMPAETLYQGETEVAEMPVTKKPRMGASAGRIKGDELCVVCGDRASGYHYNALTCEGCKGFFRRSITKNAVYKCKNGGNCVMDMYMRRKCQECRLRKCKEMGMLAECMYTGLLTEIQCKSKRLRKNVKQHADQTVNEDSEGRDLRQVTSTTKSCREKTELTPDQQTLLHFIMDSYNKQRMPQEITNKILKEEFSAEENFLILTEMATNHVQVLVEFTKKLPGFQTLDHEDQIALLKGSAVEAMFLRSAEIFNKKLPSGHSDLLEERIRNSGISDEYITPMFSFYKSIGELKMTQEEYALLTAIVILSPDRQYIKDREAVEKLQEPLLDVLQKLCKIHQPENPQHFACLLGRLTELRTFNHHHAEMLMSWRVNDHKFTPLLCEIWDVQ

As for `CC(C)C1CCC(O)CC1` (stereo not drawn), the outcome in [1], in assay [2], in assay [3], in assay [4], in [5] and in assay [6] was inactive. Further, the compound was called inactive in [7], in [8], in assay [9], in assay [10], in assay [11] and in assay [12].
`CC(C)=CCC/C(C)=C/COC=O`: the call in assay [1], in assay [2], in assay [13], in assay [3], in [4] and in assay [5] was inactive. The outcome in [6], in [7], in assay [8], in assay [9], in assay [14] and in [10] was inactive. Further, the outcome in assay [11] and in [12] was inactive.
As to `O=C(OCc1ccccc1)C(=O)OCc1ccccc1`, the call in assay [1], in assay [2], in assay [13], in assay [3], in [6] and in [7] was inactive. The call in assay [8], in assay [9], in [14], in assay [10] and in assay [11] was inactive.
As for `CC(=O)Nc1ccc(C)cc1C`, the compound was classed as inactive in assay [15], in assay [13], in assay [4], in assay [6], in [7] and in assay [8]. The result in assay [9], in [14], in [10], in assay [11] and in [12] was inactive.
With `CC(=O)/C=C/C1=C(C)CCCC1(C)C`, the result in assay [1], in assay [3], in assay [5], in assay [6], in assay [7] and in assay [8] was inactive. For the same compound, the compound was classed as inactive in assay [9], in assay [11], in assay [16], in [17], in assay [18] and in assay [19]. The AC50 in assay [10] was 27.7 µM (active).
In the case of `CC(C)(C)c1cc(CCC(=O)NN)cc(C(C)(C)C)c1O`, the compound was classed as inactive in assay [1], in assay [2], in [7], in [8], in assay [9] and in assay [14]. Besides, the call in assay [11] and in assay [12] was inactive.
For `CCCCCOC(=O)CCC`, the compound was called inactive in assay [1], in assay [2], in assay [4], in assay [6], in assay [7] and in [8]. Further, the call in assay [9], in assay [14], in assay [10], in assay [11] and in [12] was inactive.
`Nc1nc2ccc([N+](=O)[O-])cc2s1`: the compound was called inactive in assay [1], in [13], in assay [3], in [4], in assay [5] and in assay [6]. Besides, the outcome in assay [7], in assay [8], in [9], in [14] and in assay [11] was inactive. For the same compound, in assay [10], the AC50 is 56.5 µM (active).
Consider `C=C(C)C(=O)Nc1ccc(Cl)c(Cl)c1`, for which the call in [1], in [2], in [3], in assay [6], in [7] and in assay [8] was inactive. Further, the compound was classed as inactive in assay [9], in assay [14] and in assay [12]. Moreover, the half-maximal activity concentration (AC50) in [5] is 69.8 µM (active); in [10] it was 13.6 µM (active); in assay [11], 26.5 µM (active).
Consider `NC(=O)NC1NC(=O)NC1=O` (stereo not drawn), for which the call in [1], in assay [2], in [3], in [4], in assay [6] and in [7] was inactive. Besides, the compound was classed as inactive in [8], in [9], in assay [14], in [10], in [11] and in [12].
With `Nc1ccc(S(=O)(=O)O)c(N)c1`, the outcome in assay [1], in assay [2], in assay [3], in assay [5], in assay [6] and in [7] was inactive. Also, the outcome in assay [8], in [9], in assay [14], in assay [10], in [11] and in [12] was inactive.

For orientation: AC50 means the midpoint of the concentration-response curve, whichever way the signal moves.
